The source of these data is PubChem BioAssay AID1825 (The Scripps Research Institute Molecular Screening Center, 2009).

SMILES strings stand for the structures. Screen size: about 290,000 compounds; about 2,300 (0.79%) were called active. Rule as the data show it: active = inhibition above about 22%; inactive = the rest. The full list was thinned out, with actives kept by preference.

A short description of this test: cytotoxicity in IEC-6 intestinal epithelial cells, primary screen, cytotoxicity control for KLF5 inhibitor project, cell-based, luminescence (AID 1825).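 Also: 0% = plate median of test compound wells and 100% = cytotoxic reference compound wells.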 The following applies: IEC-6 cytotoxicity, luminescence viability; at 5 µM; active compounds read high.
In the case of `COc1cc(-n2c(=S)[nH]c3ccc(C)cc3c2=O)c(Cl)cc1Cl`, the inhibition was 27.3% (active). In the case of `COc1ccc(N2C(=O)/C(=C/c3ccco3)C(=O)NC2=S)cc1`, the inhibition is -11.8% (inactive).

As to `CC(=O)c1c(C)n(C(C)C)c2ccc(O)cc12`, the inhibition was 3.8% (inactive). Turning to `CCOP(=S)(OCC)C(O)CCCCCn1c(=O)c(F)cn(C2CCCO2)c1=O` (stereo not given), the inhibition is -1.2% (inactive). As to `Cc1cc2ccccn2c1C(C[N+](=O)[O-])c1c(F)cccc1Cl` (stereo not given), the inhibition was 47.4% (active).

In the case of `CCOc1cccc(=NC2CCCCC2)c2c(C)[nH]c(C)c12`, the inhibition is -11.4% (inactive). On to `CC1=CC(=Cc2sc3ccccc3[n+]2C)C=C(C)O1`, for which the inhibition is 25.9% (active). Next, `CCc1nc2ccccc2c(=O)n1-c1cccc(OC)c1`: -0.6% (inactive); `CN(c1ccccc1)c1ccc([N+](=O)[O-])c2nonc12`: 13.2% (inactive); `COc1cccc(N2C(=O)NC(=O)/C(=C\c3ccc([N+](=O)[O-])s3)C2=O)c1`: -9.9% (inactive). `COc1cc2nc(N3CCN(C(=O)[C@@H]4CCCO4)CC3)nc(N)c2cc1OC`: the inhibition is -0.7% (inactive). Regarding `Cc1nc2ccccc2c(=O)n1-c1ccc(Cl)cc1Cl`, the inhibition is -4.8% (inactive). For the compound `CN(C)CC1Oc2ccccc2OC1(O)c1ccccc1` (stereo not given), the inhibition was 10.6% (inactive). For the compound `O=c1c2ccccc2nc(/C=C/c2ccco2)n1-c1ccccc1O`, the inhibition is -4.9% (inactive).

`COc1ccc(-c2nn(CCC#N)cc2C(=O)Nc2ccc(C(C)=O)cc2)cc1`: the inhibition was -1.6% (inactive). Regarding `CC(=O)Nc1ccc(C(=O)C(Cc2ccccc2)N(C)C)cc1` (stereo not given), the inhibition was -0.8% (inactive). Next, `CCCCCCCCCCCCn1ccc(=N)cc1`: 78.8% (active); `COc1ccc(C(=O)CC2C(=O)N(C)C(=O)N(C)C2=O)cc1`: 2% (inactive); `COc1cc(Cn2c(N)c(C(=O)NCc3ccco3)c3nc4ccccc4nc32)cc(OC)c1OC`: 7.4% (inactive). Turning to `COc1ccc(-c2nn(CCC#N)cc2C(=O)O)cc1`, the inhibition was -8.6% (inactive).
